Screening results (PubChem)
A selection: hits, their analogues and other compounds. The true share with any hit is near 12%.
HP1b binding inh – inhibitors of HP1-beta chromodomain binding to methylated histone tails; P83916; Potency, µM (highest dose often 114 µM), without a hit: at the top dose activity change, negative = inhibition, actives largely listed as inhibitors; AID 540317; hit rate 0.56% among 390,000; AlphaScreen HP1-beta / biotin-H3K9me3 peptide binding; note: nearly all actives have a fitted effect of over 70% in size
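HP1-beta protein (50 nM final) preincubated 30 min at room temperature with biotinylated H3(1-18)K9me3 peptide (50 nM) in PBS pH 7.4, 0.01% Tween-20, then compound added for 30 min. AlphaScreen streptavidin donor/nickel chelate acceptor beads (10 ug/mL final), 30 min dark, luminescence read.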
G9a block – G9a (human) methyltransferase inhibition | Q96KQ7 | G9a H3K9 monomethylation, AlphaScreen, 2 h | Potency, µM (highest dose often 102 µM), for the others: top-dose activity, negative = inhibition, most hits filed as inhibitors | hit rate 8.8% among 350,000; note: % is set by controls: 0 for no effect and ±100 for the full control effect; nearly all actives have a fitted effect of over 75% in size
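Quantitative HTS format: methyltransferase activity on a biotin-tagged H3K9 peptide is measured by AlphaScreen, using a rabbit anti-monomethyl-H3K9 antibody with streptavidin donor and anti-IgG acceptor beads. Final levels are 20 nM enzyme, 500 nM peptide, 20 uM SAM; 2 h RT.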
BAZ2B inh – inhibitors of human BAZ2B bromodomain; Q9UIF8; hit rate 4.4% among 360,000; Potency, µM (series often up to 114 µM), inactives show at the highest dose activity change, negative = inhibition, actives largely listed as inhibitors; AlphaScreen BAZ2B-H3K14Ac peptide displacement; note: % is set by controls: 0 for no effect and ±100 for the full control effect; nearly all actives have a fitted effect of over 60% in size
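Complex of BAZ2B and biotin-H3K14Ac (50 nM apiece) forms over 30 min at RT, then faces library compounds up to 110 uM for another 30 min; AlphaScreen beads added, 20 min dark incubation, luminescence read.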
Sfp inh – Sfp phosphopantetheinyl transferase inhibition | hit rate 3.5% among 310,000 | Q9F4F7 | Biochemical Sfp PPTase activity, qHTS | Potency, µM, for the others: largest response in the series, negative = inhibition, actives largely listed as inhibitors;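 note: the enzyme is Sfp with the accession as filed and its product quenches rhodamine fluorescence; 0% = enzyme reaction without inhibitor and -100% = no enzyme wells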
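Fluorescence-quenching assay with 15 nM Sfp, 5 uM rhodamine-CoA and 12.5 uM BHQ-2-labelled ybbR peptide in pH 7.6 Hepes/MgCl2 buffer. Enzyme was pre-incubated with compound for 15 min at room temperature. Rate was taken from the 30-min fluorescence change (525/598 nm).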
JMJD2A Tudor inh – JMJD2A Tudor domain (human) inhibition; O75164; hit rate 4.4% among 390,000; Potency, µM (doses to about 114 µM), for the others: top-dose activity change, negative = inhibition, usual class: inhibitors; AlphaScreen JMJD2A-Tudor / H3K4me3 peptide binding; AID 504339; note: % is set by controls: 0 for no effect and ±100 for the full control effect; nearly all actives have a fitted effect of over 50% in size
Target sequence (O75164 whole entry, looked up, the tested form may be a part): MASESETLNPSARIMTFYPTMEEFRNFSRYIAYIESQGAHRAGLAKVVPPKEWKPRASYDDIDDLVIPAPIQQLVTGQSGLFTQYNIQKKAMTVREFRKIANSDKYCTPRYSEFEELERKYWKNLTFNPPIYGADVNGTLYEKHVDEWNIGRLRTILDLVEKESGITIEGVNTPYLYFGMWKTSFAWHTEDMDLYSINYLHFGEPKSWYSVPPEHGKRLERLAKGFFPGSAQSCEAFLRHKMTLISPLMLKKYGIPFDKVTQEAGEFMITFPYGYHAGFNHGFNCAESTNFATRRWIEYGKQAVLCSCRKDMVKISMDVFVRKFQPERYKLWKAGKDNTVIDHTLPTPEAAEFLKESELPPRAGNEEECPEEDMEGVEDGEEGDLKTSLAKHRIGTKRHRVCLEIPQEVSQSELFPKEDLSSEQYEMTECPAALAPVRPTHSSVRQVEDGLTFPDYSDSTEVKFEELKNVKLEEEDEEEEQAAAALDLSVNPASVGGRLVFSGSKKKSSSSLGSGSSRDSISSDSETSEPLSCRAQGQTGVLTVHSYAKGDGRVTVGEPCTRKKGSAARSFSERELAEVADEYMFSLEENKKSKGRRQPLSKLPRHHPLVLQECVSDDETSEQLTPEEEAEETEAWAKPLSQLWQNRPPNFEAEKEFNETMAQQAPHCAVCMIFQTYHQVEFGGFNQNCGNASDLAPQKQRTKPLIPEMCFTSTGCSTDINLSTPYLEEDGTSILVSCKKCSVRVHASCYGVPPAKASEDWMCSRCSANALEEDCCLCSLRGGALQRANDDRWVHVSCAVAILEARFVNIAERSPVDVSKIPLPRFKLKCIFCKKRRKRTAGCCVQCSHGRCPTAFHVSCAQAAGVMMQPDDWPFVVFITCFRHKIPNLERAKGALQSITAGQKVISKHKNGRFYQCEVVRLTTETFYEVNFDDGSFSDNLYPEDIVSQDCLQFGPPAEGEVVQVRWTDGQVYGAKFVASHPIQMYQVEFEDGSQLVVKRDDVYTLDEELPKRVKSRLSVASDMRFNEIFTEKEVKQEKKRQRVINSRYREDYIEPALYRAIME
Numbers without * were called inactive; ? = inconclusive; . = no result shown; [ ] = dose if it differs, or a comment. Calls come from the whole dose curve; as a rule, active = well fitted curve in the direction sought with a large enough effect; inconclusive = small, poorly fitted or top-dose-only effect, or another doubt; inactive = no such curve, though single readings can be large; an effect the other way counts as inactive or inconclusive. Potency is the fitted concentration of half-maximal effect.

SMILES | HP1b binding inh | G9a block | BAZ2B inh | Sfp inh | JMJD2A Tudor inh
COC(=O)CSC1=C(C#N)C(c2cccc(OC)c2)CC(=O)N1 (stereo not given) | 49% | 71µM* | -6% | 2% | -6%
COc1ccc(/C=C2/CCc3ccccc3C2=O)cc1OC | 20% | -1%[59 µM] | ? | -15% | -12%
COc1ccc(NC(=O)c2c(OC)cccc2OC)c(OC)c1 | ? | ? | 50µM* | 2% | 56µM*
Cc1cc(NCc2ccccn2)ccc1Br | -38% | 25µM* | 50µM* | -15% | 8.9µM*
CC1=C(C(N)=O)C(c2ccccc2Br)n2ncnc2N1 (stereo not given) | 26%[57 µM] | -39%[59 µM] | -1% | . | 4%
COCCN1CCC(CNCc2cn(-c3cc(C)ccc3C)nc2-c2ccccc2)C1 (stereo not given) | 22% | -9% | 2% | 50µM* | -33%
O=S(=O)(c1ccccc1)c1nnn2c1nc(NCc1ccccc1)c1cc(Cl)ccc12 | 16% | 1%[59 µM] | 11% | . | -11%
O=C(O)c1ccc(C[n+]2c(-c3ccccc3)csc2Nc2ccccc2)cc1 | ? | ? | 40µM* | 5% | ?
COc1ccc(CNc2ncnc3cc(OC)c(OC)cc23)cc1OC | 13% | 45µM* | -18% | 3% | -18%
N#C/C(=N\Nc1ccc(Cl)cc1)C(=O)c1ccccc1 | ? | ? | 50µM* | 6% | 45µM*
O=C(CSc1nncn1-c1ccccc1)Nc1ccc(N2CCOCC2)cc1 | -12% | . | -6% | 6% | 10µM*
O=[N+]([O-])c1ccc(Sc2cccc[n+]2[O-])c2nonc12 | 7.9µM* | 0.5µM* | 56µM* | 1.3µM* | 20µM*
CC1(C)C(=O)Nc2ccccc2N1C(=O)COC(=O)c1ccc(NC(N)=O)cc1 | 9% | 35µM* | -10% | . | -20%
COc1cccc(C2NC(=S)NC3=C2CCc2ccccc23)c1 (stereo not given) | -3% | 7.9µM* | -6% | 50µM* | -12%
CCOc1ccc(CNC(=O)Cn2c(=O)c3cccn3c3ccc(F)cc32)cc1 | 25% | -11%[59 µM] | ? | . | -6%
COc1ccc(CN(Cc2ccco2)C(=O)c2ccccc2F)cc1 | 30% | 5%[59 µM] | -20% | . | -22%
CCNC(=S)Nc1cc(C)ccn1 | 28% | 1µM* | -2% | ? | -17%
O=C1CCc2cc(S(=O)(=O)Nc3ccc(F)c(Cl)c3)ccc2N1 | . | . | . | . | 1%
COc1cc(/C=C2/SC(=S)N(Cc3ccccc3)C2=O)cc(Cl)c1O | ? | 45µM* | 13µM* | -3% | 25µM*
COc1ccc(OC)c(C2CC(=O)N3CN(c4ccccc4F)CSC3=C2C#N)c1 (stereo not given) | 14µM* | 2.2µM* | 22µM* | ? | 22µM*
CCSC1=N/C(=C\c2cccc(F)c2)C(=O)S1 | 19% | -15%[59 µM] | 8% | -13% | -24%
CCCn1c(SCC(=O)NCc2ccccc2)n[nH]c1=O | 18% | 5% | 3% | 6% | 1%
COc1cc(C2C3=C(CC(C)(C)CC3=O)OC(N)=C2[N+](=O)[O-])ccc1O (stereo not given) | 41% | 50µM* | 11% | 2% | -7%
N#C/C(=C\c1ccc(-c2ccc(C(=O)O)cc2)o1)C(=O)Nc1ccccc1C(=O)O | -5% | ? | ? | . | 79µM*
Cc1cc(C)c2sc(N(CCCN(C)C)C(=O)c3ccc(S(=O)(=O)N(C)Cc4ccccc4)cc3)nc2c1 | ? | 40µM* | ? | . | ?
COC(=O)C1=C(C(=O)OC)[C@@H]2Nc3ccccc3[C@@]23C[C@@H](C(=O)OC)N(S(=O)(=O)c2c(C)noc2C)C3=N1 | . | . | . | 4% | .
CCc1ccc(C(=O)c2cn(CC(=O)Nc3ccc(OC)cc3OC)c3ccc(CC)cc3c2=O)cc1 | 26% | ? | -14% | . | -19%
O=C(CN1CC(=O)Oc2ccccc21)OCC(=O)c1cccc(Br)c1 | 59% | 45µM* | 8.9µM* | 71µM* | 40µM*
CC(=O)c1ccc(NC(=O)Nc2nnc(N3CCCC(C)C3)s2)cc1 (stereo not given) | 33% | 3%[59 µM] | -6% | . | -13%
